CF NFkB block – inhibitors of PAF-induced NF-kB signaling, primary screen, cell-based, GFP fluorescence, uHTS; inhibition, % at 5 µM; AID 588850, 2011; hit rate 0.86% among 360,000; KKLEB NF-kB-GFP reporter, GFP fluorescence overnight;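 active means at least 50% inhibition at 5 µM, scaled per plate between neutral and stimulator controls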;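 further: PAF is a Pseudomonas aeruginosa culture filtrate used as stimulus; plate controls were PAF-stimulated DMSO wells for no effect and unstimulated DMSO wells for full effect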
ABHD5 PLIN5 PPI – ABHD5-PLIN5 interaction inhibitors, primary screen, cell lysate, split luciferase complementation, luminescence | AID 602281, 2012 | inhibition, % at 4 µM | Split G. princeps luciferase complementation, 4 h | Perilipin-5 (Homo sapiens) + 1-acylglycerol-3-phosphate O-acyltransferase ABHD5 (Homo … | hit rate 0.78% among 360,000;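 active means inhibition above the mean inhibition across every tested compound plus 3 SD, cut at about 22% in these data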;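 further: 0% = DMSO only wells and the 100% control is not disclosed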
Mdm2-MdmX inh – inhibitors of human Mdm2-MdmX association, primary screen, cell-based, luminescence, split luciferase, SaOS-2, uHTS. Protein Mdm4 (Homo sapiens) + E3 ubiquitin-protein ligase Mdm2 (Homo sapiens), …. SaOS-2 split-luciferase Mdm2/MdmX complementation. inhibition, % at 8 µM. hit rate 3% among 330,000;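 active means inhibition of at least 50% at 8 µM in the primary screen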
Peg3 prom inh – Peg3 promoter-driven luciferase inhibitors, primary screen, cell-based, HeLa, luciferase luminescence. HeLa PEG-Prom luciferase reporter, overnight. inhibition, % at 20 µM. hit rate 1.7% among 360,000. AID 588405, 2011;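 active means inhibition of at least 50% at 20 µM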
HIF-2a inh – HIF-2a reporter inhibitors, primary screen, luminescence, 786-0 RCC cells; 786-0 RCC cells HIF-2a reporter, luciferase luminescence, overnight; inhibition, % at 18.8 µM; hit rate 0.72% among 360,000; AID 624352, 2012;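 active means inhibition of the luminescence signal of 40% or more relative to plate controls, in a single-dose primary screen at 18.75 µM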
KKLEB cytotox – cytotoxicity in KKLEB CF airway cells, primary screen, cytotoxicity control for CF NF-kB inhibitor project, cell-based, uHTS, fluorescence assay plates; KKLEB CF airway cells viability, ATPlite luminescence, overnight; stronger effect = lower value; cells stimulated with P. aeruginosa culture filtrate; activity change (cytotoxicity), % at 5 µM; hit rate 0.36% among 360,000;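 active means corrected activity change at or below -50% at 5 µM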
Mdm2-MdmX conf – Mdm2-MdmX complex disruptors, retested hits, confirmation, luminescence, single concentration; shares compounds with Mdm2-MdmX inh; Mdm2-MdmX binding, luminescent assay; inhibition, % at 8 µM; hit rate 55% among 10,000; AID 489028, 2010; in the data active means inhibition above about 40%
Full FLuc ctr – full-length luciferase signal inhibition, confirmation, counter-screen for Mdm2/MdmX interaction inhibitor project, cell-based, single concentration, SaOS-2; hit rate 77% among 6,200; SaOS-2 full-length luciferase counterscreen, luminescence; inhibition, % at 8 µM; shares compounds with Mdm2-MdmX inh;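 active means mean inhibition at 8 µM reaching about 37%, which flags the compound as non-specific, limit read from the data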;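 further: p53-null SaOS-2 cells with luciferase driven by a doxycycline-inducible promoter; compound on cells about two nights before reading with doxycycline added after day one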
* = called active by the depositor; / = no result given. Shown are actives, neighbours in structure and some others; about 4.6% of the full set was active somewhere.

SMILES	CF NFkB block	ABHD5 PLIN5 PPI	Mdm2-MdmX inh	Peg3 prom inh	HIF-2a inh	KKLEB cytotox	Mdm2-MdmX conf	others
CCc1ccc(-c2cc(C(F)(F)F)n3nc(C(=O)Nc4cnn(Cc5ccc(C)cc5)c4)cc3n2)s1	-7	-9	51*	43	3	-13	13
Cc1ccc2ncnc(Nc3cccc(C(=O)O)c3)c2c1	0	5	-16	3	-1	-1	/
Cc1ccc2cc(CN(CC3CCCO3)C(=S)Nc3ccccc3)c(=O)[nH]c2c1C (configuration not stated)	8	0	85*	25	0	6	86*	Full FLuc ctr=35
Cc1cccc(C(O)(C(=O)NNc2ccc3ccccc3n2)c2cccc(C)c2)c1	-14	-13	53*	26	33	8	31
COC(=O)c1ccc(/C=C/c2c(-c3ccsc3)oc3ccc(N4CCOCC4)cc23)cc1	-12	1	57*	-78	-139	-12	10
COc1cc(C(=O)N/N=C/c2coc3ccccc3c2=O)cc(OC)c1OC	25	-3	24	-3	25	-13	/
O=C(NC(Cc1c[nH]c2ccccc12)C(=O)Nc1ccc(OC(F)(F)F)cc1)c1cccs1 (configuration not stated)	-21	-10	93*	24	14	9	94*	Full FLuc ctr=26
COc1cc(NC(=O)CSc2nc3[nH]ncc3c(=O)n2-c2ccc(Cl)cc2)cc(OC)c1	12	-6	59*	13	14	-6	25
COc1ccc(S(=O)(=O)NCC(c2ccc(F)cc2)N2CCN(C)CC2)cc1 (configuration not stated)	10	5	33	-14	-1	2	/
COCCn1c(=NC(=O)CCS(=O)(=O)c2ccccc2)sc2ccccc21	7	3	-3	19	11	-13	/
CN1CCN(c2ccc(NC(=S)NC(=O)c3cccc4c(Br)cccc34)cc2)CC1	9	4	9	-22	-14	-5	/
O=C(O)c1cccc(NC(=S)NC(=O)c2ccncc2)c1	14	-8	53*	13	12	-2	14
COc1ccc(N(Cc2ccccc2)S(=O)(=O)c2cccc(C(=O)Nc3ccccn3)c2)cc1	11	2	57*	22	14	-4	11
Cc1cn([C@H]2C[C@H](O)[C@@H](CNC(=O)[C@H](N)C3CC3)O2)c(=O)[nH]c1=O	17	6	/	-8	-8	0	/
NC(=S)NN=C1c2ccccc2-c2cc(Br)ccc21	-164	-14	/	16	8	10	/
Cc1ccc(NC(=S)N(C)C(c2ccccc2)c2ccccc2)cc1C	-16	-2	59*	32	23	-1	25
O=C(CSc1nc(-c2ccccc2)cs1)Nc1nccs1	0	0	59*	-2	-1	-17	-7
Cn1cccc1-c1cc(C(=O)N/N=C/c2ccccc2Cl)[nH]n1	0	-3	-10	-273	-303	-14	/
C/C(Nc1ccc(Cl)cc1)=C1/CCOC1=O	-33	-1	/	3	-12	10	/
c1ccc(CNc2nc(-c3ccccn3)nc3ccccc23)cc1	16	6	78*	47	-7	-1	78*	Full FLuc ctr=23
CC1(C(=O)NS(=O)(=O)c2ccc(F)cc2F)CCN1C(=O)C1(c2ccc(Cl)cc2)CC1 (configuration not stated)	-6	6	/	-2	5	-6	/
O=C(NCCC1CCCCN1S(=O)(=O)c1ccc(Cl)cc1)C(=O)NCc1ccncc1 (configuration not stated)	-2	3	-34	31	35	9	/
CCSc1nnc(-c2ccc(Cl)cc2)c2ccccc12	29	-4	6	15	17	-39	/
Cc1nnc(NC(=O)c2ccc(N3CCCC3=O)cc2)s1	-10	-2	3	-119	-138	-23	/
COc1cc(CNC(=O)C2CCC(=O)N(C3CCCCCC3)C2)cc(OC)c1 (configuration not stated)	-11	1	6	-9	-31	8	/
SMILES	CF NFkB block	ABHD5 PLIN5 PPI	Mdm2-MdmX inh	Peg3 prom inh	HIF-2a inh	KKLEB cytotox	Mdm2-MdmX conf	others
Cc1cc(N2CCC(C)CC2)nc(NCc2ccccc2)n1	5	8	80*	9	24	-1	51*	Full FLuc ctr=40*
O=C(NCCCN1CCOCC1)c1ccc2c(c1)N(Cc1ccccc1)C(=O)c1ccccc1S2	4	0	11	9	16	-13	/
CCOc1cc(CNc2ccc(Br)cc2)cc(Br)c1OCC(=O)NC(C)(C)C	-4	4	56*	36	-10	-16	24
C=C(C)CN(CC)c1nc(N)c2c(N)nc3c(c2c1C#N)CC(=O)N3C12CC3CC(CC(C3)C1)C2	35	-22	84*	15	5	-31	54*	Full FLuc ctr=41*
CC(=O)S[C@@H]1CC2=CC(=O)CC[C@]2(C)[C@H]2CC[C@@]3(C)[C@@H](CC[C@@]34CCC(=O)O4)[C@H]12	41	11	57*	26	2	13	36
O=C(c1cc(-c2cccnc2)nc2ccccc12)N1CCN(S(=O)(=O)c2ccc(Cl)s2)CC1	-12	0	/	30	7	0	/
COc1cc(-c2nc3ccccn3c2NCc2ccccc2)ccc1SC1CCCCC1	-12	-5	67*	-54	-108	-2	-12
COc1ccc(C(NC(=O)C2CCN(CCOc3ccc(Cl)cc3Cl)CC2)c2ccccn2)cc1 (configuration not stated)	2	11	/	13	-14	4	/
CCCn1c(N)c(N(CCOC)C(=O)c2ccc(N(C)S(=O)(=O)c3ccc(C)cc3)cc2)c(=O)[nH]c1=O	19	0	7	9	10	-12	/
O=C(O)COc1c(-c2ccco2)oc2ccccc2c1=O	-20	-2	-14	5	12	9	/

Screening data (PubChem)
